SMILES strings stand for the structures.

Holding throughout (assay type): functional
The target of assay [1] is Solute carrier family 2, facilitated glucose transporter member 1 (Homo sapiens) (UniProt P11166). The experiment in a line: ST_JUDE_LEISH: Cytotoxicity at 2uM final concentration against transgenic Leishmania Mexicana promastigotes LmGLUT1 that are glucose transport deficient and complemented with the human glucose transporter GLUT1. Activity is measured by DNA content using SYBR green in vitro.
Solute carrier family 2, facilitated glucose transporter member 1 (Homo sapiens), sequence (P11166 whole entry): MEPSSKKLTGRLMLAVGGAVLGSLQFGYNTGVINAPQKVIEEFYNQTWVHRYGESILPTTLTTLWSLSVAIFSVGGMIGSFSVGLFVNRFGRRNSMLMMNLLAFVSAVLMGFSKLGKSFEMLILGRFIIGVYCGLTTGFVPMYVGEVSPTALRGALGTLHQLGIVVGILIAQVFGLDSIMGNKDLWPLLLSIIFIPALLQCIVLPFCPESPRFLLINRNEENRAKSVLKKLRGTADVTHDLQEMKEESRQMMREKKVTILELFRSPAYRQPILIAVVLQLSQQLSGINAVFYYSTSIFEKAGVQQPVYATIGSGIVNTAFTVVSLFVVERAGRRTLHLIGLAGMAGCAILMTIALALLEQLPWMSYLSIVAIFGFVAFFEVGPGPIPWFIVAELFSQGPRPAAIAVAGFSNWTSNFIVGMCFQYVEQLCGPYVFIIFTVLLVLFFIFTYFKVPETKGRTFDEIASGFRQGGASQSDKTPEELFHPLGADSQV

The target in assay [2] is Hexose transporter 1 (Plasmodium falciparum) (UniProt O97467). The experiment in a line: ST_JUDE_LEISH: Cytotoxicity at 2uM final concentration against transgenic Leishmania Mexicana promastigotes LmPfHT that are glucose transport deficient and complemented with the Plasmodium falciparum hexose transporter. Activity is measured by DNA content using SYBR green in vitro.

Assay [3] concerns the target Glucose transporter (Leishmania mexicana) (UniProt O61059). The assay is described as follows: ST_JUDE_LEISH: Cytotoxicity at 2uM final concentration against transgenic Leishmania Mexicana promastigotes LmGT2 that are glucose transport deficient and complemented with the L. Mexicana glucose transporter 2. Activity is measured by DNA content using SYBR green in vitro.

What is called inhibition is the drop in the measured response relative to a control, in per cent. For the compound `c1ccc([C@H]2CN3CCSC3=N2)cc1`, the inhibition in assay [1] is -0.53%; in assay [2] it was 2.58%; in assay [3], -0.34%.

Regarding `CCCNCCc1ccc(NS(=O)(=O)c2cccc(-c3ccc(Cl)cc3)c2)cc1`, the inhibition in assay [1] worked out at 1.93%; in assay [2], 0.61%; in assay [3], 1.01%.

Take `COc1ccc2ccccc2c1CNCC1CCN(CC2CCCCC2)CC1`: the inhibition in assay [1] is 1.54%; in assay [2], -0.57%; in assay [3], -1.88%.

For the compound `Cc1cccc(C)c1C1CCN(C2CCC(NC(=O)/C=C/c3ccccc3)CC2)CC1` (stereo not drawn), the inhibition in assay [1] was 5.77%; in assay [2], 5.67%; in assay [3], 5.46%.

Regarding `COc1ccc2nccc([C@H](O)CN3CCC(NCc4cc(C)c5c(c4)OCCO5)CC3)c2n1`, the inhibition in assay [1] was 5.84%; in assay [2] it was 8.31%; in assay [3], -2.32%.

On to `CN(C)CCCOc1ccc(CN2CC[C@H](NC(=O)c3ccc(Cl)c(Cl)c3)C2)cc1Br`, for which the inhibition turned out to be 3.8% in assay [1], 0.94% in assay [2] and 0.53% in assay [3].

Consider `CCCCCC(C)N/C(=N/c1cccc(Cl)c1Cl)Nc1ccc(C#N)cc1O` (stereo not drawn), for which the inhibition in assay [1] was 5.91%; in assay [2] it was 4.59%; in assay [3], 2.7%.

`O=C(N/N=C/c1nc2ccccc2[nH]1)c1cccc([N+](=O)[O-])c1`: the inhibition in assay [1] was found to be 2.46%; in assay [2], 1%; in assay [3] it was 0.25%.

Turning to `N#Cc1ccc2c(c1)CCN(CCC1CCC(NC(=O)c3cc4ccccc4[nH]3)CC1)CC2` (stereo not drawn), the inhibition in assay [1] turned out to be 8.94%; in assay [2], 5.71%; in assay [3], 6.21%.

Consider `Clc1ccc2c(NCCc3ccccc3)ccnc2c1`, for which the results for the inhibition in assay [1], in assay [2] and in assay [3] were 4.51%, 4.33% and 2.56%, respectively.

As for `CN1CCN(c2ccc(Nc3ncc([N+](=O)[O-])c(Nc4ccccc4O)n3)cc2)CC1`, the inhibition in assay [1] turned out to be 2.1%; in assay [2], 3.83%; in assay [3], 1.84%.

Turning to `CC(C)(C)c1ccc(NC(=O)N[C@@H]2CCN(c3ccnc4ccccc34)C2)cc1`, the inhibition in assay [1] is 0.09%; in assay [2], -0.25%; in assay [3], 0.79%.

In the case of `COc1ccc(CCNCC(O)c2cccc(Br)c2)c(Cl)c1OC` (stereo not drawn), the inhibition was -3.38% in assay [1], -1.73% in assay [2] and -3.62% in assay [3].

Consider `O=C(c1cccc(-c2noc(C(F)(F)F)n2)c1)N1CCN(c2ccncc2)CC1`, for which the inhibition in assay [1] turned out to be 11.1%; in assay [2], 10.9%; in assay [3], 10.8%.

Regarding `O=C(NC1CCCCC1)N(CCCn1ccnc1)Cc1csc(-c2ccc(CNCc3ccccc3)cc2)n1`, the inhibition in assay [1] is 0.1%; in assay [2], 0.82%; in assay [3], 1.34%.

Turning to `CN(C)Cc1cccc(CNC(=O)c2sccc2OCc2ccc(Cl)cc2)c1`, the inhibition in assay [1] is -0.98%; in assay [2] it was -3.67%; in assay [3] it was 1.11%.

With `CCOC(=O)CCCc1cc(NC2CCN(C)CC2)nc(Nc2ccc(OC)cc2)n1`, the inhibition in assay [1] was -0.13%; in assay [2] it was 0.24%; in assay [3], 1.72%.

Regarding `O=c1c2c([nH]c3cc(Cl)ccc13)CCCC2`, the inhibition is 4.95% in assay [1], 3.08% in assay [2] and 3.09% in assay [3].

`CC(=O)Nc1cccc(C(=O)Nc2ccc(-c3cccc(-c4nc5cccc(C)c5[nH]4)c3)cc2)c1`: the inhibition stood at 0.48% in assay [1], 1.78% in assay [2] and 0.36% in assay [3].

Take `CSc1ccc(CN2CCC(CNC(=O)c3cc(-c4ccccc4F)cs3)C2)cc1` (stereo not drawn): the inhibition in assay [1] was 0.69%; in assay [2], -0.86%; in assay [3] it was -3.72%.

On to `Cc1cc(N2CCCC2)nc(Nc2ccc(NC(=O)Nc3ccccc3)cc2)n1`, for which the results for the inhibition in assay [1], in assay [2] and in assay [3] were 2.65%, 2.28% and 3.63%, respectively.

`Nc1c(Cl)cc(C(O)CNCCCCCCOCCC=C2CCOCC2)cc1Cl` (stereo not drawn): the inhibition was -0.91% in assay [1], 0.32% in assay [2] and -1.31% in assay [3].

Regarding `CC(C)(C)c1nn(-c2ccccc2)c2[nH]c(=O)c(CNC3CCCC3)cc12`, the inhibition in assay [1] was determined as 3.76%; in assay [2], 1.66%; in assay [3] it was 2.65%.

For the compound `C=C(F)c1sc(CNCCCNc2nc3ccccc3[nH]2)c(C)c1Br`, the inhibition in assay [1] was found to be 57.5%; in assay [2], 73.8%; in assay [3] it was 68.7%.

Turning to `COc1ccc(NC(=O)[C@H](CC(C)C)Nc2cc(C)nc(NCCc3cccs3)n2)cc1`, the results for the inhibition in assay [1], in assay [2] and in assay [3] were -2.08%, 1.29% and -1.58%, respectively.

Turning to `CCCNCc1ccc(-c2ccc(CN(CCOC)C(=O)COc3ccccc3Cl)cc2)nc1`, the inhibition is -0.3% in assay [1], 1.54% in assay [2] and -1.95% in assay [3].

For `O=C(Nc1ccc2c(c1)CCCN2S(=O)(=O)c1cccs1)c1cc([N+](=O)[O-])ccc1Cl`, the inhibition in assay [1] is 5%; in assay [2], 8.25%; in assay [3], 3.5%.

Turning to `Fc1ccc2[nH]c(-c3cccc(-c4cccc(CN5CCN(c6ccncc6)CC5)c4)c3)nc2c1`, the inhibition in assay [1] was 0.24%; in assay [2], 1.73%; in assay [3], 0.3%.

With `O=C(CCN(Cc1ccco1)c1nc(-c2ccc(F)cc2)nc2ccccc12)NC1CC1`, the inhibition stood at 4.96% in assay [1], 1.65% in assay [2] and 9.67% in assay [3].

In the case of `FC(F)(F)c1ccc(NC(=S)N2CCC(CCN3CCC(c4c[nH]c5ccccc45)CC3)CC2)cc1`, the inhibition in assay [1] amounted to 5.27%; in assay [2], 3.8%; in assay [3], 5.31%.

`Cc1cccc(CN2CCCN(Cc3cccc(C(=O)Nc4ccc(C(C)(C)C)cc4)c3)CC2)c1`: the inhibition in assay [1] worked out at 3.43%; in assay [2], 2.22%; in assay [3] it was 1.26%.

On to `Cc1cc(Cc2ccc(S(=O)(=O)c3cc4c(cc3O)CCN(C)CC4)cc2)ccc1Cl`, for which the inhibition is -0.06% in assay [1], 2.07% in assay [2] and 0.31% in assay [3].

For `Cc1[nH]c(C)c(-c2ccc(OCc3ccccc3C(F)(F)F)nc2)c(=O)c1Br`, the inhibition was 4.88% in assay [1], 6.13% in assay [2] and 1.94% in assay [3].

As for `CCCCN(CCCC)CC(O)c1cc(-c2ccc(Cl)cc2)nc2c(Cl)cc(Cl)cc12` (stereo not drawn), the inhibition worked out at 6.76% in assay [1], 7.36% in assay [2] and 4.19% in assay [3].

`O=C(NCC1CC1)C1CCN(C(c2ccccc2)c2cc(F)cc(F)c2)CC1` (stereo not drawn): the results for the inhibition in assay [1], in assay [2] and in assay [3] were 3.61%, 3.92% and -1.03%, respectively.

For the compound `Cc1cccc2nc(-c3ccc(-c4ccc(CNCc5ccc(CN)cc5)cc4)cc3)[nH]c12`, the inhibition in assay [1] is 7.89%; in assay [2], 5.94%; in assay [3], 2.77%.

Turning to `COc1ccc2nccc([C@@H](O)CN3CCC(NCc4nc5ccccc5[nH]4)CC3)c2c1`, the values for the inhibition in assay [1], in assay [2] and in assay [3] were 1.84%, -0.18% and -0.97%, respectively.

On to `Cc1cc(C(=O)Nc2ccc3c(c2)CCN3C2CCN(Cc3ccc(O)cc3)C2)no1` (stereo not drawn), for which the inhibition in assay [1] worked out at 4.29%; in assay [2] it was 5.39%; in assay [3] it was 2.38%.

`CN(C)c1ccc(-c2nc3cc(N)ccc3[nH]2)cc1`: the inhibition in assay [1] was -2.7%; in assay [2], 3.58%; in assay [3], 0.22%.

As for `CN1CCC[C@H]1COc1ccc(CN2CC[C@H](NC(=O)c3ccc(Cl)c(Cl)c3)C2)c2ccccc12`, the inhibition stood at 9.64% in assay [1], 8.86% in assay [2] and 6.54% in assay [3].

As for `CCCC[C@H](NC(=O)OC(C)(C)C)C(=O)Nc1ccc(Cc2ccc(NC(=O)[C@H](CCCC)NC(=O)OC(C)(C)C)cc2)cc1`, the inhibition turned out to be 4.27% in assay [1], 4.02% in assay [2] and 4.58% in assay [3].

Regarding `Cn1cc(C2CCN(CCCCNC(=O)c3ccc(C(=O)Nc4ccc(C#N)cc4)cc3)CC2)c2ccccc21`, the inhibition in assay [1] worked out at 9%; in assay [2] it was 7.5%; in assay [3], 7%.

With `Cc1ccccc1CN1CCCN(Cc2ccc(C(=O)Nc3ccc(Cl)cc3)cc2)CC1`, the results for the inhibition in assay [1], in assay [2] and in assay [3] were 7.5%, 6.18% and 6.4%, respectively.

Take `CCN(Cc1ccc(-c2ccc(C(F)(F)F)cc2)cc1)C(=O)Cn1c(SCc2cccc(F)c2F)cc(=O)c2cc(CN3CCCCC3)ccc21`: the values for the inhibition in assay [1], in assay [2] and in assay [3] were 0.46%, 0.7% and 5.02%, respectively.

Turning to `CCN(CCCN1CCCCC1)c1cc(C)nc(Nc2cc(Cl)ccc2C)n1`, the inhibition in assay [1] came to 1.18%; in assay [2], 1.77%; in assay [3], 1.67%.

On to `O=C(Nc1cccc(-c2ccc(-c3nc4cc(F)ccc4[nH]3)cc2)c1)c1ccncc1`, for which the inhibition in assay [1] is 4.46%; in assay [2] it was 2.3%; in assay [3], 2.96%.

These data come from ChEMBL document CHEMBL3433997, “St. Jude Leishmania screening dataset” (2016).
